# Source: PubChem BioAssay AID1259343 (VanderVen Lab, College of Veterinary Medicine, Cornell …, 2017)
# About 2,900 (47%) of roughly 6,200 compounds were called active. Cut-off read from the data, not from the text of the source: active = inhibition above about 50%; inactive = the rest. So high a share suggests a set chosen from earlier hits. Some of the results follow.
# Test: Mycobacterium tuberculosis growth inhibition, primary screen (AID 1259343)
# Details: inhibition: at 10 µM, stronger effect = higher value; outcome: 10 uM
row,Structure (SMILES),inhibition
1,O=C(CCc1ccc(O)cc1)c1c(O)cc(O)cc1O,93.3% (active)
2,CNc1nc(=S)[nH]c2ccccc12,72.5% (active)
3,O=C(CSc1ncnc2c1cnn2-c1ccc(F)cc1)Nc1ccon1,68.2% (active)
4,CC(NCc1cn(C)nc1-c1ccc(Oc2ccccc2)cc1)c1ccccc1 (configuration not stated),70.8% (active)
5,CC(C)NC(=O)Nc1cccc(C(=O)Nc2ccc(C(C)C)cc2)c1,35.6% (inactive)
6,CC(C)(C)c1ccc(COc2ccccc2C(N)=O)cc1,30.2% (inactive)
7,Cc1cnc(NC(=O)C(C)Oc2cccc(Cl)c2)s1 (configuration not stated),9.6% (inactive)
8,O=C(Nc1ccc(Cl)nc1)N1CCC(COCc2ccccc2)C1 (configuration not stated),95% (active)
9,Cc1sc2nc(-c3cccnc3)nc(NC(C)C(C)C)c2c1C (configuration not stated),-13.7% (inactive)
10,Cn1c(Cc2ccccc2)nn(CN2CCC3(CC2)OCCO3)c1=S,8.21% (inactive)
11,C=CCSc1nnc(Nc2ccc(Oc3ccccc3)cc2)s1,inactive
12,O=C(NC1CCCC1)c1ccccc1NS(=O)(=O)c1ccc(F)c(F)c1F,18.7% (inactive)
13,O=C(CC1CCCCC1)NCc1ccn(-c2ccccc2F)n1,25.1% (inactive)
14,CN=c1scc(-c2ccc(F)cc2)n1N=C(C)c1ccncc1,18.1% (inactive)
15,COC(=O)c1ccccc1NC(=O)c1cc(-c2cccs2)n(C2CCS(=O)(=O)C2)n1 (configuration not stated),42.9% (inactive)
16,COc1cccc(-c2ccccc2NC(=O)C2CCN(Cc3cnc(C)nc3)CC2)c1,33% (inactive)
17,O=C(CN1CCCC1c1ccccc1)Nc1cc(F)cc(F)c1 (configuration not stated),2.2% (inactive)
18,CN(Cc1cccc(Cl)c1)C(=O)NCc1cc(F)cc(F)c1,72.5% (active)
19,CC(C)c1cc(=O)n2[nH]cc(-c3ccccc3)c2n1,-1.37% (inactive)
20,CN=c1scc(-c2ccccc2F)n1N=Cc1cccc(F)c1,98.1% (active)
21,N#Cc1cnc(N(Cc2cccc(O)c2)CC2CC2)c(Cl)c1,-4.43% (inactive)

row,Structure (SMILES),inhibition
1,Cc1ccc(OCC2CN(C(=O)COc3ccc(F)cc3)CCO2)cc1 (configuration not stated),82.5% (active)
2,CCCCC(CC)COCCCNC(=O)c1ccc(-c2ccc3c(c2)OCO3)s1 (configuration not stated),89.3% (active)
3,Cc1cc(C)n(-c2nc3c(c(=O)n2CC(=O)NC2CCCC2)CCCC3)n1,88.4% (active)
4,Cc1cc(NC(=O)C(C)Oc2ccc3c(=O)c(-c4ccccc4)c(C)oc3c2)no1 (configuration not stated),70.1% (active)
5,Cc1cccc(-c2ccc(NC(=O)C3CCN(Cc4nccs4)CC3)cc2)c1,37.9% (inactive)
6,CCCC1CCCC(=C\c2ccc(OC)cc2)/C1=N\OC(=O)NCC (configuration not stated),57% (active)
7,CSc1ccc(-c2nc(CN3CCN(c4cnccn4)CC3)c(C)o2)cc1,inactive
8,O=[N+]([O-])c1cc(S(=O)(=O)Nc2cc(Cl)ccc2F)ccc1F,47.3% (inactive)
9,Cc1cc(CNC(=O)CS(=O)(=O)Cc2cccc(Cl)c2)ccc1F,15.5% (inactive)
10,O=C(NC1(c2ccc(Cl)cc2)CCC1)c1cnsn1,60.1% (active)
11,COc1cc(C=NN=c2sc3ccccc3n2C)cc(Br)c1O,10.7% (inactive)
12,c1ccc(OCc2noc(CN3CCN(c4ccccn4)CC3)n2)cc1,43% (inactive)
13,Cc1ccc(S(=O)(=O)NCC2COc3ccccc3C2)cc1F (configuration not stated),-9.55% (inactive)
14,O=S(=O)(CCSc1ccccn1)c1nc2ccccc2s1,101% (active)
15,CN(Cc1ccco1)C(=O)c1cnc(-c2ccc3c(c2)OCO3)nc1Nc1ccccc1,47.5% (inactive)
16,O=S(=O)(Nc1ccc(OC(F)F)c(Cl)c1)c1ccc(Cl)c(Cl)c1,-2.94% (inactive)
17,Cc1cc(C)c(OCC(=O)NS(=O)(=O)c2c(C)noc2C)c(C)c1,44% (inactive)
18,N=C1c2ccccc2CN1c1ccc(OC(F)(F)C(F)F)cc1,64.2% (active)
19,N#CC1(NC(=O)c2ccc(-c3nc(C4CC4)no3)cc2)CCSC1 (configuration not stated),80.6% (active)
20,CN(Cc1cccc2cnccc12)S(=O)(=O)NCc1ccccc1,20.2% (inactive)
21,CCOC(=O)C(C#N)=Cc1cn(CCC#N)nc1-c1ccc(Br)cc1,-13.1% (inactive)

row,Structure (SMILES),inhibition
1,O=[N+]([O-])c1c(Sc2nnnn2-c2ccccc2)nc2sccn12,99.2% (active)
2,c1ccc(-n2nnc3c(SCc4cccnc4)ncnc32)cc1,61.4% (active)
3,CCCC(C)C(=O)Nc1ccc(-c2nccs2)cc1 (configuration not stated),89.9% (active)
4,Clc1cccc(-n2ncc3c(N4CCNCC4)nc(Cc4ccccc4)nc32)c1,65.1% (active)
5,O=[N+]([O-])c1ncc[nH]1,43.1% (inactive)
6,O=C(c1ccccc1C(F)(F)F)N1CCC(c2nc(-c3ccc(Cl)cc3F)no2)CC1,15.5% (inactive)
7,COc1cc(NC(=O)c2ccc(C)s2)cc(OC)c1OC,6.84% (inactive)
8,C=C(NC(=O)C(=C)NC(=O)c1csc(C2=NC3c4csc(n4)C4NC(=O)c5csc(n5)C(C(C)(O)C(C)O)NC(=O)C5CSC(=N5)C(=CC)NC(=O)C(C(C)O)NC(=O)c5csc(n5)C3(CC2)NC(=O)C(C)NC(=O)C(=C)NC(=O)C(C)NC(=O)C(C(C)CC)NC2C=Cc3c(C(C)O)cc(nc3C2O)C(=O)OC4C)n1)C(N)=O (configuration not stated),95.4% (active)
9,Cc1cc(C(=S)N=P(N(C)C)(N(C)C)N(C)C)c(C)n1-c1ccccc1,98.9% (active)
10,Cc1ccc(NC(=O)c2cnc3cc(C(=O)N(C)C)n(C)c3c2)cc1Cl,84.7% (active)
11,C=CCNc1nc(NCCCN2CCCC2=O)c2sc(-c3ccccc3)cc2n1,24.9% (inactive)
12,Cc1ccc(-c2noc(CC#N)n2)cc1,77.1% (active)
13,COC(=O)CCc1c(C)nc2c(c(-c3ccco3)nn2C2CCS(=O)(=O)C2)c1C (configuration not stated),24.9% (inactive)
14,CCOc1cccc(OCCCOc2ccc(Cl)cc2C)c1,82.3% (active)
15,COc1cc(C(C)=O)ccc1Oc1cnccn1,3.02% (inactive)
16,CN(C)c1nc(N)nc(Cn2nc(-c3ccc(F)cc3)oc2=O)n1,91.8% (active)
17,CCc1ccccc1NS(=O)(=O)c1cc(Cl)cnc1N,1.41% (inactive)
18,O=C(Cn1nnnc1-c1ccc(Br)cc1)c1ccccc1,89.4% (active)
19,CC(C)c1ccc(NC(=O)C2CCS(=O)(=O)C2)cc1 (configuration not stated),75.6% (active)
20,O=C(O)c1cc2cc(Cl)sc2s1,37% (inactive)
